# Source: PubChem BioAssay
# The list is not random: actives were taken first. Their share in the collection is about 19%.
# HT1080NT lethal – kills 2HG-producing HT-1080-NT fibrosarcoma cells | 1.6% of 360,000 active | Potency, µM (highest dose often 46.1 µM), without a hit: at the highest dose activity, negative = less viability, most hits filed as cytotoxic | HT-1080-NT fibrosarcoma viability, CellTiter-Glo ATP luminescence, 48 h;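 note: NT is the 2HG producing partner of a matched IDH1 knockdown line; 0% = DMSO-treated cells and -100% = media-only wells without cells; nearly all actives have a fitted effect of over 55% in size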
#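 Viability of the 2HG-overproducing fibrosarcoma line after 48 hours of compound exposure at 37 degrees C was determined by luminescence with CellTiter-Glo, and concentration-effect curves were then fitted and categorized.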
# KB-V1 cytotox – kills drug-selected multidrug resistant KB-V1 cells | 3.4% of 400,000 active | Potency, µM (highest dose often 46.1 µM), hits mostly cytotoxic | KB-V1 MDR cells viability, CellTiter-Glo, 72 h; note: nearly all actives have a fitted effect of over 60% in size
#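 KB-V1 MDR subline cells in DMEM (phenol-red free, 10% FBS) exposed to compounds in qHTS concentration series for 72 h at 37 degrees C. Viability read by CellTiter-Glo luminescence; concentration-effect curves fitted after normalization and correction.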
# TDP1 cell CPT – growth inhibition of DT40 Tdp1-/-;hTDP1 cells with camptothecin (screen for TDP1 inhibitors). chicken DT40 Tdp1-/-;hTDP1 cells + 20 nM CPT, ATP luminescence, 48 h. Potency, µM (top dose mostly 46.2 µM), for inactives: top-dose activity change, negative = growth inhibition, hits mostly inhibitors. 12% of 420,000 active; note: nearly all actives have a fitted effect of over 55% in size
#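 Chicken DT40 Tdp1-/- cells stably complemented with human TDP1 were seeded at 400 cells/well in medium containing 20 nM camptothecin, exposed to pin-transferred compounds, and grown at 37 °C for at least 48 hr. Viability was read as ATP luminescence.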
# HT1080 IDH1KD tx – toxicity to HT-1080 IDH1 knockdown cells (counter line) | Potency, µM (highest dose often 46.1 µM), inactives show at the top dose activity, negative = toxicity, actives largely listed as cytotoxic | 2% of 360,000 active | HT-1080 IDH1 knockdown viability, ATP luminescence, 48 h | AID 686971;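 note: 0% = DMSO wells and -100% = cell-free medium wells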
#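 % activity derives from luminescence (CellTiter-Glo), normalised to DMSO and no-cell wells. HT-1080-IDH1KD cells, 750/well, had 48 h compound exposure at 37 °C.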
# KB-3-1 tox – kills parental KB-3-1 adenocarcinoma cells. Potency, µM (top dose mostly 46.1 µM), hits mostly cytotoxic. KB-3-1 viability, CellTiter-Glo ATP luminescence, 72 h. AID 1347075. 1.4% of 400,000 active; note: nearly all actives have a fitted effect of over 60% in size
#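 72 h, 37 °C compound treatment of KB-3-1 parental cells; CellTiter-Glo added, 10 min, luminescence read. Data corrected against DMSO-only plates and normalized before curve fitting.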
# TDP1 cell noCPT – qHTS for Inhibitors of human tyrosyl-DNA phosphodiesterase 1 (TDP1): qHTS in cells in absence of CPT; DT40 Tdp1-/- hTDP1 cells, no CPT, ATP luminescence, 48 h; Potency, µM (doses to about 46.2 µM), inactives show at the highest dose activity change, negative = growth inhibition, actives largely listed as inhibitors; 15% of 420,000 active; AID 686978, 2013; note: nearly all actives have a fitted effect of over 55% in size
#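 Growth kinetics read by CellTiter-Glo luminescence after ≥48 hr at 37 °C. Cells: DT40 Tdp1-/- stably carrying human TDP1, 400 per well, compound exposure in the absence of CPT (DMSO vehicle).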
# An asterisk follows results filed as active; i = inactive; ? = inconclusive; nt = not tested or not shown; [ ] = another dose, or the depositor's remark. Calls come from the whole dose curve; as a rule, active = well fitted curve in the direction sought with a large enough effect; inconclusive = small, poorly fitted or top-dose-only effect, or another doubt; inactive = no such curve, though single readings can be large; an effect the other way counts as inactive or inconclusive. Unless noted, % is set by controls: 0 for no effect and ±100 for the full control effect; potency is the fitted concentration of half-maximal effect.
SMILES,HT1080NT lethal,KB-V1 cytotox,TDP1 cell CPT,HT1080 IDH1KD tx,KB-3-1 tox,TDP1 cell noCPT
CCOc1ccc(S(=O)(=O)NCCc2c(C)[nH]c3c(Cl)cccc23)cc1C,nt,i,23.1µM*,nt,i,?
O=C(CC(=O)c1ccccc1)CC(O)(C=Cc1ccccc1)c1ccccc1 (stereo not given),-20.7%,i,20.6µM*,?,i,16.4µM*
Cc1ccc(NC(=S)NCC2CCN(C(C)c3ccccc3)C2)cc1C (stereo not given),1.8%,i,23.1µM*,0.6%,i,16.4µM*
COc1ccc(CN(CCC(c2ccco2)C(C)C)C(C)=O)cc1OC (stereo not given),-0.7%,?,?,-8.6%,i,?
Nc1nc(=S)c2ncn([C@@H]3O[C@H](CO)[C@@H](O)[C@H]3O)c2[nH]1,1.46µM*,0.92µM*,1.64µM*,0.92µM*,?,1.84µM*
CN(C)c1oc(/C=C/c2ccc(F)cc2)nc1C#N,nt,nt,-22.1%,nt,nt,-18.3%
O=C(O)c1ccccc1NC(=O)N1c2ccccc2Sc2ccccc21,nt,i,?,nt,i,?
O=C(CCl)N(Cc1cc(=O)[nH]c2ccccc12)c1ccccc1,-13.6%,i,4.11µM*,?,i,2.31µM*
CCn1c(/C=C/c2c(C)n(CC)c3ccccc23)nc2ccccc2c1=O,10.7%,1.64µM*,?,14.7%,i,?
COc1cccc(Nc2ncnc3onc(-c4ccccc4OC)c23)c1,-1.1%,i,?,5.3%,i,-28.2%
Nc1ccc(-c2ccc(C(=O)O)s2)cn1,-0.5%,i,-5.2%,0.2%,i,-21.0%
CCCCNC(=O)CCCn1c(=O)[nH]c2ccc(Br)cc2c1=O,-5.3%,i,-11.1%,-0.1%,i,-30.0%
COc1ccc([C@H]2CC(=O)C=C(c3ccc4c(c3)OCCO4)C2)cc1,-4.7%,?,3.0%,-3.4%,i,-7.3%
CCOc1ccc(S(=O)(=O)Nc2ccc(C(=O)NCC3(N4CCCCC4)CCCCC3)cc2)cc1,?,i,?,-10.6%,i,20.6µM*
O=C1NC[C@@H](c2ccccc2)OC(=O)[C@H](Cc2ccc(F)cc2)C/C=C\C[C@H]1CC(=O)N(CCO)Cc1ccccc1,-3.1%,i,20.6µM*,4.1%,i,16.4µM*
CCCc1ccc(NS(=O)(=O)c2c(C)oc(C)c2C(=O)OC)cc1,-10.5%,i,?,-3.1%,i,20.6µM*
CCc1ccc(OC(=O)c2sc3ncn(Cc4cccc(F)c4)c(=O)c3c2C)cc1,nt,i,-10.0%,nt,i,-12.3%
NS(=O)(=O)c1ccc(CNC(=O)CNC(=O)c2ccc(Br)o2)cc1,13.8%,i,0.7%,9.7%,i,-2.5%
COc1cccc(/C=N/NC(=O)c2ccc(=O)n(C)c2)c1O,?,i,5.8µM*,?,i,6.51µM*
CC(=O)SC[C@@H](C)C(=O)N1CCC[C@H]1C(=O)N[C@@H](Cc1ccccc1)C(=O)O,nt,nt,4.7%,nt,nt,-1.3%
Cc1ccnc2nc(NC(=O)c3ccccc3Cl)nn12,nt,nt,0.4%,nt,nt,2.3%
CCCCc1nnc(NC(=O)CCS(=O)(=O)c2ccc(C)cc2)s1,2.0%,i,13µM*,-15.3%,i,?
Cc1ccc(NC(=S)N(CCN(C)C)C(C)c2ccco2)c(C)c1 (stereo not given),?,?,?,-4.8%,i,?
CC1=C(C(=O)N(C(C)C)C(C)C)CC(CC(=O)NCCCN(C)C)C(=O)N1Cc1ccc(C(C)(C)C)cc1 (stereo not given),?,i,?,?,i,?
O=C(Nc1ccc(F)cc1F)c1ccccc1NC(=O)C1CC=CCC1C(=O)O (stereo not given),9.2%,?,?,7.7%,i,?
SMILES,HT1080NT lethal,KB-V1 cytotox,TDP1 cell CPT,HT1080 IDH1KD tx,KB-3-1 tox,TDP1 cell noCPT
NS(=O)(=O)c1cc(C(=O)OCC(=O)N2CCOCC2)ccc1Cl,9.4%,i,0.5%,16.8%,i,-3.5%
CC1=C(C(=O)N(C(C)C)C(C)C)CC(CC(=O)NCCCCc2ccccc2)C(=O)N1Cc1ccc(C(C)(C)C)cc1 (stereo not given),?,?,23.1µM*,?,?,20.6µM*
COc1ccccc1NS(=O)(=O)c1cc(NC(=O)c2ccco2)ccc1N1CCOCC1,-1.2%,?,?,-13.2%,i,?
COc1ccc(CN(C)C(=O)C2CCN(C(=O)Nc3ccccc3)CC2)cc1,-2.7%,i,-5.2%,4.8%,i,-3.9%
C/C(=N/Nc1ncc(Br)cn1)c1ccc([N+](=O)[O-])cc1,9.5%,i,-14.3%,9.3%,i,-6.7%
Cn1c(=N)n(CC(=O)c2ccc(Br)cc2)c2ccccc21,?,i,20.6µM*,23.1µM*,?,18.4µM*
O=C(OCCN1C(=O)c2cccc3c(N4CCOCC4)ccc(c23)C1=O)c1ccc(Cl)cc1,?,i,2.06µM*,2.31µM*,i,1.64µM*
COc1ccc(CCCc2nnc(SCC(=O)Nc3cccc(F)c3C)o2)cc1,nt,i,-15.3%,nt,i,-10.7%
CCOc1ccc(/C=C/c2nc(C#N)c(NCCc3ccccc3)o2)cc1,nt,nt,1.3µM*,nt,nt,1.16µM*
Cc1ccc(-c2nnc(Nc3cccc(O)c3)c3ccccc23)cc1S(=O)(=O)N1CCCCC1,nt,i,18.4µM*,nt,i,-102.0%
COc1ccc(-c2cn3cc(C(F)(F)F)cc(Cl)c3n2)cc1,?,?,?,?,?,18.4µM*
COc1ccc(CCN2C(=O)N(c3ccc(F)cc3)C(=O)C2CC(=O)Nc2ccccc2)cc1OC (stereo not given),nt,?,?,nt,i,-24.4%
CCOC(=O)c1ccccc1NC(=O)c1nc2nccc(C)n2n1,2.6%,i,?,-0.6%,i,18.4µM*
